Test results published in ChEMBL document CHEMBL3988442, “University of Dundee, Small-Polar-MMV Screening Library” (2021).
The campaign covered roughly 53,000 compounds. About 900 (1.7%) showed an effect of 50% or more. The list comes from a sample in which strong results are over-represented; it also holds similar structures and randomly drawn compounds.

Tested on: Mycobacterium tuberculosis
Assay: Cornell - Phenotypic assay to identify agents that inhibit growth of Mycobacterium tuberculosis
Assay type: functional
Parameters: scale not given: direction of the effect not stated beside the values
Details: 10 mM as filed; unlikely as a test dose

SMILES	Percent Effect
COc1cc(C)nc(N2CCN(C(=O)c3ccn(C)c(=O)c3)CC2)n1	29.4%
COc1ccccc1NC(=O)c1ccc(C)n1C	27.91%
COc1ccc(-c2nc(CN3CC(n4nc(C)cc4C)C3)no2)cc1	46.41%
COc1cccc(C2SCC(=O)Nc3ccsc32)c1OC (configuration not stated)	25.58%
Cc1ccc(CN2C[C@H](OCC3CCOCC3)[C@H]3COC[C@H]32)o1.O=C(O)C(F)(F)F	-26.82%
CCCOc1ccc(Cl)cc1CNc1ncnc2oc(C)nc12	65.32%
CCN(C(=O)Cc1ccc(NCc2nccn2C)cc1)c1ccccc1	9.386%
COc1ccc(-c2cc(C3CCCNC3)ccn2)cc1.Cl (configuration not stated)	13.34%
CCN(CC1CCCN(CCc2cccc(OC)c2)C1)C(=O)CCSC (configuration not stated)	-29.92%
Cc1cc(C)n(CC2CCCN2CCCc2nc3ccccc3o2)n1 (configuration not stated)	14.18%
Cc1nn(C)c(Cl)c1C1CCCN1C(=O)c1cnc[nH]1 (configuration not stated)	8.572%
CS(=O)(=O)c1ccccc1-n1cc(NC(=O)CC(F)(F)F)cn1	18.55%
CNC(=O)Nc1cnc2cc(Cl)ccc2c1O	-22.82%
COc1cccc(-c2cccc(N3CCC(N[C@@H]4CCOC4)CC3)c2)c1	39.62%
COc1ccc(-c2nc(CN3CCCC(OC)C3)c(C)o2)c(F)c1 (configuration not stated)	56.05%
CCc1c(C)sc(NC(=O)CN2CCOCC2)c1C(=O)OC	13.88%

SMILES	Percent Effect
Cc1cc(C(N)=O)ccc1NC(=O)N1CCN(c2cccs2)CC1	67.2%
Cc1csc(CNc2cnn(C(C)C)c2)n1	-3.592%
CCc1ccc(S(=O)(=O)Nc2c(C)cccc2C(=O)O)s1	52.73%
CCCc1nc2c(c(C)c(C)n2Cc2cccnc2)c(N)c1CC	0.8008%
CC[C@H]1N(C)CCC[C@]12CCC(=O)N2Cc1ccncc1.O=C(O)C(F)(F)F.O=C(O)C(F)(F)F	4.525%
CCn1nc(C)c(CNC(=O)c2nnc3ccc(OC)cc3n2)c1C	-22.43%
CCn1nc(C)c(CNC(=O)c2nnc3ccc(Cl)cc3n2)c1C	64.24%
O=C(NS(=O)(=O)c1cc(Cl)sc1Cl)c1cccc2c1OCCO2	1.673%
Cc1nccn1CCCn1cncc1-c1ccc2c(c1)CCC(C)N2C.Cl (configuration not stated)	54.25%
CC(=O)Nc1nc(C(=O)N2CCCC(c3cc(C)[nH]n3)C2)cs1 (configuration not stated)	-1.903%
NC(=O)CN1CCCC(c2cncc(Nc3ncccn3)n2)C1 (configuration not stated)	28.6%
CC(C)CNC(=O)C[S+]([O-])Cc1csc(C2CCCCC2)n1 (configuration not stated)	18.38%
CNc1cc(-c2ccccc2CN)c2cc[nH]c2n1	23.62%
Cc1ccsc1CN(CCN(C)C)Cc1ccccn1	3.624%
CC(C)CCNc1nc(C(=O)NC2CC2)cs1	44.5%
CN(C)S(=O)(=O)N1CCCCCC1c1cc(-c2ccc(F)cc2)no1 (configuration not stated)	73.32%
